Most compounds without a hit are left out; they make up all but 9.8% or so of the library.
ALDH1A1 block = qHTS Assay for Inhibitors of Aldehyde Dehydrogenase 1 (ALDH1A1); Purified ALDH1A1, NADH fluorescence, propionaldehyde substrate; Potency, µM (doses to about 75.3 µM), inactives show at the top dose activity, negative = inhibition, usual class: inhibitors; hit rate 7.3% among 220,000; AID 1030, 2008;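 note: potency is the fitted concentration of half-maximal effect; plate controls were no enzyme wells and a reference inhibitor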
Target sequence (P00352 whole entry, looked up): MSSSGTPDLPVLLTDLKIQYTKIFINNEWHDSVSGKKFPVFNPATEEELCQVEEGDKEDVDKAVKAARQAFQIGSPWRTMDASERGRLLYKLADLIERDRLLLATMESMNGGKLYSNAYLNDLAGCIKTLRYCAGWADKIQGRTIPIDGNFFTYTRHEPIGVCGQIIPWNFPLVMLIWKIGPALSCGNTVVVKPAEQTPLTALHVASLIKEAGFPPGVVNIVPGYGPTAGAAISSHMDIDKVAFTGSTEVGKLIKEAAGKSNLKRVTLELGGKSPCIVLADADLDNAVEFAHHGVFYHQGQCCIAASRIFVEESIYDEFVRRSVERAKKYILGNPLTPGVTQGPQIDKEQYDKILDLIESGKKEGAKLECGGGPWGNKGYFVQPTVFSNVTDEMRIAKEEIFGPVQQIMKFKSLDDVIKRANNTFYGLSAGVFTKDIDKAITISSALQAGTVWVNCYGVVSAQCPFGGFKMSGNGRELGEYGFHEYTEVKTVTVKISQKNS
HTT ATP protect = qHTS Multiplex Assay to Identify Dual Action Probes in a Cell Model of Huntington: Cytoprotection (ATP); PC12 HTT-Q103 induced, cytoprotection, ATP luminescence, 40 h; Potency, µM (top dose mostly 56.4 µM), without a hit: cytoprotection (ATP increase), hits mostly activators; hit rate 0.14% among 230,000; active = well fitted curve in the direction sought with a large enough effect; inconclusive = small, poorly fitted or top-dose-only effect, or another doubt; inactive = no such curve, though single readings can be large; an effect the other way counts as inactive or inconclusive; note: potency is the fitted concentration of half-maximal effect; % of control where 0% means no effect; nearly all actives have a fitted effect of over 45% in size
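ATP quantification (ATPlite) reports survival of PC12 cells in which tebufenozide, 100 nM final, switches on Htt exon 1 with 103 glutamines linked to GFP; compounds are titrated.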
CBFb RUNX1 block = qHTS Assay for Compounds Blocking the Interaction Between CBF-beta and RUNX1 for the Treatment of Acute Myeloid Leukemia | Runt-related transcription factor 1 (Homo sapiens) + Core-binding factor subunit beta … | AlphaScreen CBFb-His/RUNX1-biotin binding, biochemical | Potency, µM (highest dose often 59.8 µM), for the others: top-dose activity, negative = inhibition, actives largely listed as inhibitors | 230,000 tested, under 10 active | AID 1477, 2009; active = well fitted curve in the direction sought with a large enough effect; inconclusive = small, poorly fitted or top-dose-only effect, or another doubt; inactive = no such curve, though single readings can be large; an effect the other way counts as inactive or inconclusive; note: % of control where 0% means no effect
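Interaction loss through any mechanism counts as activity. Pre-formed complex of His-CBF-beta and biotin-RUNX1 (30 nM apiece) is incubated with compound 15 min, then with 50 ng nickel and 50 ng streptavidin beads for 90 min before AlphaScreen detection.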
HttQ103 aggreg = qHTS Multiplex Assay to Identify Dual Action Probes in a Cell Model of Huntington: Aggregate Formation (GFP) | PC12 HttQ103-GFP aggregates, Acumen cytometry, 40 h | Potency, µM (titrated, usually from 46.1 µM), for the others: top-dose activity change, negative = inhibition, most hits filed as inhibitors | hit rate 1.1% among 220,000 | AID 1688, 2009; active = well fitted curve in the direction sought with a large enough effect; inconclusive = small, poorly fitted or top-dose-only effect, or another doubt; inactive = no such curve, though single readings can be large; an effect the other way counts as inactive or inconclusive; note: potency is the fitted concentration of half-maximal effect; % is set by controls: 0 for no effect and ±100 for the full control effect; nearly all actives have a fitted effect of over 60% in size
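Compounds (qHTS titration) were added to PC12 cells expressing an ecdysone-driven HTT exon 1 Q103–GFP fusion after induction with 100 nM tebufenozide. Aggregate formation was measured as GFP objects in cell lysates.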
HPGD inh = qHTS Assay for Inhibitors of HPGD (15-Hydroxyprostaglandin Dehydrogenase); 15-hydroxyprostaglandin dehydrogenase [NAD(+)] (Homo sapiens), P15428; purified HPGD, NADH fluorescence kinetic, PGE2 substrate; Potency, µM, without a hit: top-dose activity change, negative = inhibition, usual class: inhibitors; hit rate 4.3% among 150,000; AID 894, 2007; note: potency is the fitted concentration of half-maximal effect; % is set by controls: 0 for no effect and ±100 for the full control effect
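20 nM HPGD preincubated 15 min at room temperature with compound in 50 mM Tris-HCl pH 8, 0.01% Tween 20. Started with 1 mM NAD+ and 30 uM prostaglandin E2; NADH fluorescence (360/450 nm) read 5 times over 30-s intervals, last minus first.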
JMJD2E inh = qHTS Assay for Inhibitors of Human Jumonji Domain Containing 2E (JMJD2E). JMJD2E catalytic domain, FDH-coupled NADH fluorescence (FDH is formaldehyde dehydrogenase). Potency, µM (doses to about 57.1 µM), without a hit: at the top dose activity change, negative = inhibition, hits mostly inhibitors. hit rate 1.6% among 230,000. AID 2147, 2009;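 note: potency is the fitted concentration of half-maximal effect; 0% = wells with enzyme and -100% = buffer wells without enzyme; nearly all actives have a fitted effect of over 50% in size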
Numbers without * were called inactive; ? = inconclusive; . = no result given; [ ] = remark or other dose. Unless noted, calls come from the whole dose curve; as a rule, active = well fitted inhibition curve with a large enough effect (not every such curve was filed as active); inconclusive = small, poorly fitted or top-dose-only effect, or another doubt; inactive = no such curve, though single readings can be large or run the other way.

SMILES	ALDH1A1 block	HTT ATP protect	CBFb RUNX1 block	HttQ103 aggreg	HPGD inh	JMJD2E inh
O=C(c1cc2nc(-c3ccccc3)cc(C(F)(F)F)n2n1)N1CCCC1	.	-35%[10 µM]	.	.	.	.
N#CCCN1CCN(C(=S)c2ccc(-c3cc(Cl)ccc3Cl)o2)CC1	?	-29%	?	-25%	-14%	-3%
CCN(CC)c1nc2nonc2nc1N(CC)CC	-5%	17%	0%	0.45µM*	-10%	1%
O=c1cc(CN2CCN(c3ccccc3O)CC2)nc2sccn12	25µM*	-6%	-9%	-2%[9.22 µM]	?	?
O=C(CN1C(=O)C(c2ccc(F)cc2)=NC12CCCC2)Nc1ccc(F)cc1	?	-77%	7%	?	.	0%
O=C1CC(N2CCN(c3ccccn3)CC2)C(=O)N1c1ccc(Cl)cc1 (stereo not given)	25µM*	-14%[10 µM]	7%	-10%[9.22 µM]	.	3%
O=C(NC(NC(=S)Nc1ccc(Cl)cc1)C(Cl)(Cl)Cl)c1ccco1 (stereo not given)	?	.	-6%	-26%	-10%	14%
O=C(Nc1ccc(S(=O)(=O)N2CCC(C(=O)NC3CCCCC3)CC2)cc1)c1ccco1	?	1%	1%	-4%	?	?
NS(=O)(=O)c1ccc(NC(=S)NCc2ccc(Cl)cc2)cc1	22µM*	9%	2%	5%	20µM*	-1%
Cn1c(=O)c2c(nc(N3CCOCC3)n2CC(=O)c2ccccc2)n(C)c1=O	-1%	-18%[0.074 µM]	14%	-15%	-14%	1%
CCS(=O)(=O)n1nc(-c2ccco2)nc1SC	22µM*	-8%[10 µM]	4%	-21%	8.9µM*	-7%
Cc1cc(N2C(=O)C=CC2=O)c([N+](=O)[O-])cc1C	0.79µM*	-4%[10 µM]	-14%	?	2.8µM*	1%
CC(C)c1ccc(NCCC(=O)c2ccc(Br)cc2)cc1	4µM*	15%[10 µM]	-2%	-5%	-8%	3%
CCN(CC)S(=O)(=O)c1cccc(C(=O)NCCCn2ccnc2)c1	.	0%[10 µM]	1%	-26%[9.22 µM]	.	5%
O=C(O)CC1(CC(=O)NCc2ccccn2)CCCCC1	2%	14%[10 µM]	-1%	-3%[9.22 µM]	.	6%
COC(=O)c1ccccc1NC(=O)c1cc([N+](=O)[O-])nn1Cc1ccccc1	-8%	-16%[10 µM]	0%	1%	1%	-8%
C=CCN1C(=O)/C(=c2\sc3nc(=O)c(Cc4ccc(OC)c(OC)c4)nn3c2=O)c2ccccc21	3.2µM*	32%[10 µM]	-19%	1%[9.22 µM]	.	-3%
CCOC(=O)c1ccc(CC(=O)c2ccc(O)c(O)c2O)o1	10µM*	-3%[10 µM]	.	-15%[9.22 µM]	.	3.2µM*
COc1ccc(/C(C)=N/NS(=O)(=O)c2cc(C)ccc2C)c(OC)c1	?	-35%	-21%	-10%	.	7%
CCC(CC)c1nnc(NC(=O)c2cc([N+](=O)[O-])ccc2N2CCCCC2)s1	7.9µM*	-1%[10 µM]	-2%	5%	-20%	-7%
CC(C)c1ccc(/C=C/C(=O)NCCC2=CCCCC2)cc1	4.5µM*	-5%[10 µM]	5%	3%	-25%	0%
CC(C)c1nc2ccccc2n1CC(O)COC1CCCCC1 (stereo not given)	28µM*	-23%	9%	-18%	.	?
COc1ccccc1-n1cc(-c2ccc(Cl)cc2)[nH]c1=O	11µM*	17%[10 µM]	2%	3%	-6%	1%
Cc1ccc(S(=O)(=O)N2CCOCC2)cc1C(=O)N1CCOCC1	-9%	-2%	0%	13%[9.22 µM]	-5%	-4%
CC(C)N=C1NN=C(c2ccc(Cl)c(Cl)c2)CS1	?	14%	-28%	-7%	.	?
SMILES	ALDH1A1 block	HTT ATP protect	CBFb RUNX1 block	HttQ103 aggreg	HPGD inh	JMJD2E inh
CC1CCN(C(c2cccs2)c2nnnn2Cc2ccccc2)CC1 (stereo not given)	2µM*	5%	5%	12%[9.22 µM]	-19%	2%
O=C(COC(=O)c1ccccn1)Nc1cc(Cl)ccc1Cl	-3%	5%[10 µM]	-5%	18%	-4%	2%
CN1CCN(C(=S)c2ccc(-c3cc(Cl)ccc3Cl)o2)CC1	.	12%[10 µM]	-20%	5%[9.22 µM]	.	12%
CSc1n[nH]c(=O)n1C1CCCCC1	6%	6%[10 µM]	12%	7%[9.22 µM]	.	-10%
CN(C)c1cccc(O)c1	8.9µM*	4%	-2%[21.7 µM]	.	-8%	.
O=C(NNC(=S)NCc1ccc(Cl)cc1)c1ccc(Br)o1	-1%	5%[10 µM]	1%	-5%[9.22 µM]	.	4%
CC(C)OC(=O)c1c(NC(=O)CCn2nnc3ccccc32)sc2c1CCCC2	25µM*	-11%[10 µM]	5%	5%	-27%	0%
Cc1ccc(NC(=S)N/N=C2\CC3CC=CC23)c(C)c1 (stereo not given)	25µM*	-17%	-9%	10%	.	-6%
Cc1ccc(C)c(NC(=O)CCC(=O)N/N=C/c2cc([N+](=O)[O-])ccc2O)c1	-5%	16%[10 µM]	-23%	-9%[9.22 µM]	.	?
CC1NC(=O)C(N)CNC(=O)C(C2CCN=C(N)N2)NC(=O)/C(=C/NC(N)=O)NC(=O)C(CNC(=O)CC(N)CCCN)NC1=O (stereo not given)	.	.	27%	.	.	.
Cc1ccc(CSCC(=O)NCc2ccc3c(c2)OCO3)cc1	.	9%[10 µM]	8%	-3%[9.22 µM]	.	2%
OCc1ccncc1.OCc1ccncc1.[Cl][Pt]([Cl])([Cl])[Cl]	2.8µM*	1%[10 µM]	.	.	?	.
COC(=O)c1sc(NC(=O)c2cnccn2)c(C(=O)OC)c1C	.	1%[0.074 µM]	.	.	.	.

High-throughput results from PubChem BioAssay.
